Results as given in PubChem BioAssay (EPA / NIEHS).
Records with an inconclusive call do not appear. Activity calls are given as the source filed them. The calls were made as follows: active = hit-call score of the fitted dose curve at least 0.9, where 1 is the maximum; inconclusive = response in the unintended direction; inactive = score below 0.9.

Molecular target: PGR (gene 5241) (UniProt P06401)
Experiment: TOX21_PR_BLA_Followup_Agonist_ratio: Tox21 HEK293 Progesterone Receptor (PR) Agonism Beta-lactamase Follow-Up Assay, Ratio (AID 2283933)
Method: TOX21_PR_BLA_Followup is a secondary assay for specificity for the TOX21_PR_BLA_Agonist assay. To differentiate true PR agonists from cytotoxic substances, this follow up assay is multiplexed with a cell viability assay. The compounds were also tested for auto fluorescence that may interfere with the biological target readout resulting in potential false positives and/or negatives. To identify the compounds that stimulate PR signaling, a PR-UAS-bla GripTite cell line i.e. PR-UAS-bla HEK293T (Invitrogen, Carlsbad, CA, USA) containing a beta-lactamase reporter gene under the control of an UAS response element was used to screen Tox21 10K compound library. The cytotoxicity of the Tox21 compound library against the PR-bla cell line was tested in parallel by measuring the cell viability using CellTiter-Glo assay in the same wells. TOX21_PR_BLA_Followup_Agonist_ratio is an assay readout measuring reporter gene via receptor activity and designed using inducible reporter (beta lactamase induction) detected with GAL4 b-lactamase reporter gene. The signal is derived from the ratio of cleaved (ch2) to uncleaved (ch1) reporter gene substrate used as the measure of target activity.Data from the assay component TOX21_PR_BLA_Followup_Agonist_ratio was analyzed into 1 assay endpoint. This assay endpoint, TOX21_PR_BLA_Followup_Agonist_ratio, was analyzed in the positive analysis fitting direction relative to DMSO as the negative control and baseline of activity. Using a type of inducible reporter, measures of receptor for gain-of-signal activity can be used to understand the reporter gene at the pathway-level as they relate to the gene NR3C3. Furthermore, this assay endpoint can be referred to as a primary readout, because this assay has produced multiple assay endpoints where this one serves a reporter gene function. To generalize the intended target to other relatable targets, this assay endpoint is annotated to the nuclear receptor intended target family, where the subfamily is steroidal.
Assay Protocol: PR-UAS-bla HEK 293T cells were dispensed at 3,000 cells/5 uL of assay medium containing 2% charcoal stripped FBS per well into black wall/clear-bottom 1536-well plates using a Multidrop Combi (ThermoFisher Scientific, Waltham, MA) dispenser. After the assay plates were incubated at a 37C and 5% CO2 for 6hr, 23 nL of compounds dissolved in DMSO, positive controls or DMSO only was transferred to the assay plate by a Pintool station (Kalypsys, San Diego, CA). The plates were incubated at 37C and 5% CO2 for 16hr. Then 1 uL of LiveBLAzer B/G FRET substrate was added using a BioRAPTR FRD (Flying Reagent Dispenser, Aurora Discovery, San Diego, CA). After the plates were incubated at room temperature for 2 hours, fluorescence intensity was measured by an Envision plate reader (PerkinElmer, Shelton, CT).

Chain of PGR (gene 5241) (P06401 whole entry, looked up): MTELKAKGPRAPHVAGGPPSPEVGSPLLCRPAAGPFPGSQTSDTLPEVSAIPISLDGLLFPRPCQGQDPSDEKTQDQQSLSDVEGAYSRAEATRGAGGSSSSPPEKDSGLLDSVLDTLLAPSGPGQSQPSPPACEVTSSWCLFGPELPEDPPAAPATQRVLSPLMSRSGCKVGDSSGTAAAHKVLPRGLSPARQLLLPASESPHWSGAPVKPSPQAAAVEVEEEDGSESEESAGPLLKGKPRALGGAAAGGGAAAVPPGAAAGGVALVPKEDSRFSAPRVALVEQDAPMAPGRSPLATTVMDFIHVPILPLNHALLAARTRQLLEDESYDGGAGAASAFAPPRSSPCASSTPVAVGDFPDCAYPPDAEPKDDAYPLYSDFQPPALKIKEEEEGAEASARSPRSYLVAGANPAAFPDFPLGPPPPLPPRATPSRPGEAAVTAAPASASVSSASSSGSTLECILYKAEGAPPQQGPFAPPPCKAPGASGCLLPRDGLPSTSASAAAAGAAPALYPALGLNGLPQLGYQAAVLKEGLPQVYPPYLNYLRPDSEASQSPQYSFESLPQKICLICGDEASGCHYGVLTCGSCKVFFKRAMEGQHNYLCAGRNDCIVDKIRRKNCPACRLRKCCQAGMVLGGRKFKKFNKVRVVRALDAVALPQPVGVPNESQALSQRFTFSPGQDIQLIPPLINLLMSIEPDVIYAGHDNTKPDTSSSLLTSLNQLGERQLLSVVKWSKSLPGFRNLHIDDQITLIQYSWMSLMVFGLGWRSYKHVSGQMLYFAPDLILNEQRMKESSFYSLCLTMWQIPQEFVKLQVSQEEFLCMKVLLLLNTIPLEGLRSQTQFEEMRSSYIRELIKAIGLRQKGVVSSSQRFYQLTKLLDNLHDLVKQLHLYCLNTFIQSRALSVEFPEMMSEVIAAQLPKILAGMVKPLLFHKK

Compound	outcome	AC50
C[C@]12CCC(=O)C=C1CC[C@@H]1[C@@H]2[C@@H](O)C[C@@]2(C)[C@H]1CC[C@]2(O)C(=O)CO	inactive	–
C[C@@H]1CC(=O)NN=C1c1ccc(NN=C(C#N)C#N)cc1	inactive	–
CCCC(=O)OCOC(=O)C1=C(C)NC(C)=C(C(=O)OC)C1c1cccc(Cl)c1Cl (stereo unspecified)	inactive	–
CCN(CC)CC(=O)OCC(=O)[C@@]1(O)CC[C@H]2[C@@H]3CCC4=CC(=O)CC[C@]4(C)[C@H]3[C@@H](O)C[C@@]21C	inactive	–
COC(=O)[C@@H]1CC2=CC(=O)CC[C@]2(C)[C@@]23O[C@@H]2C[C@@]2(C)[C@@H](CC[C@@]24CCC(=O)O4)[C@H]13	inactive	–
CCC(=O)Oc1ccc2c(c1)CC[C@@H]1[C@@H]2CC[C@@]2(C)[C@H]1C[C@@H](OC(=O)CC)[C@@H]2OC(=O)CC	inactive	–
CN1CC[C@H](c2c(O)cc(O)c3c(=O)cc(-c4ccccc4Cl)oc23)[C@H](O)C1	inactive	–
CC(=O)O[C@H]1CC[C@@]2(C)C(=CC[C@@H]3[C@@H]2CC[C@]2(C)C(C(C)=O)=CC[C@@H]32)C1	inactive	–
CC(=O)O[C@@H]1CC2C3CCc4cc(OC(=O)c5ccccc5)ccc4C3CCC2(C)[C@H]1OC(C)=O (stereo partly specified)	inactive	–
CC(C)(C)C(O)/C=C/c1ccc2c(c1)OCO2 (stereo unspecified)	inactive	–
CCCOc1ccc2c(c1)CC[C@@H]1[C@@H]2CC[C@]2(C)C(OC)CC[C@@H]12 (stereo partly specified)	inactive	–
CN1CCN(C2=Nc3cc(F)ccc3Cc3ccccc32)CC1	inactive	–
COC(=O)C1=C(C)NC(C)=C(C(=O)OC(C)C)C1c1cccc2nonc12 (stereo unspecified)	inactive	–
CCOC(=O)C1=C(C)NC(C)=C(C(=O)OC)C1c1cccc(Cl)c1Cl (stereo unspecified)	inactive	–
Clc1ccc2c(c1)Nc1ccccc1S2	inactive	–
CCC(=O)O[C@]1(C(=O)COC)[C@@H](C)C[C@H]2[C@@H]3CCC4=CC(=O)C=C[C@]4(C)C3(F)[C@@H](O)C[C@@]21C (stereo partly specified)	–	468 nM (active)
CC(=O)OCC(=O)[C@H]1CC[C@H]2[C@@H]3CCC4=CC(=O)CC[C@]4(C)[C@H]3CC[C@]12C	–	844 nM (active)
CC1(C)OC(=O)Nc2ccc(Br)cc21	inactive	–
CC(=O)OCC(=O)[C@@]1(O)CC[C@H]2[C@@H]3CCC4=CC(=O)CC[C@]4(C)[C@H]3C(=O)C[C@@]21C	inactive	–
C/C=C(/C(=C/C)c1ccc(OC(C)=O)cc1)c1ccc(OC(C)=O)cc1	inactive	–
C[C@@H]1C[C@H]2[C@@H]3CCC4=CC(=O)C=C[C@]4(C)[C@@]3(F)[C@@H](O)C[C@]2(C)[C@@]1(O)C(=O)COC(=O)c1ccncc1	–	26100 nM (active)
